Assay in all cases: NCI-60 one-dose screen, 48 h (100 = growth as untreated, 0 = no growth, -100 = all killed)
What all share (settings): 10 µM unless noted

Experiment [1] has as its system NCI-H23 lung.
Experiment [2] deals with NCI-H226 lung.
In experiment [3] the test system is NCI-H322M lung.
The subject of experiment [4] is HOP-62 NSCLC.
In experiment [5] the test system is NCI-H460 lung.
The test system of experiment [6] is HOP-92 NSCLC.
Experiment [7] has as its system NCI-H522 lung.
The subject of experiment [8] is A549/ATCC NSCLC.
Experiment [9] deals with 786-0 renal.
The subject of experiment [10] is COLO 205 colon.
Experiment [11] concerns DU-145 prostate.
For experiment [12], the system named is K-562 leukemia.
Experiment [13] deals with MALME-3M melanoma.
Experiment [14] relates to MDA-MB-231 breast.
Experiment [15] has as its system RXF 393 renal.
Experiment [16] deals with SF-268 CNS.
Experiment [17] has as its system SF-295 CNS.
In experiment [18] the test system is UACC-257 melanoma.
In experiment [19] the test system is M14 melanoma.

Compounds without any hit were thinned out: in the full panel of roughly 83,000, 20% have a hit.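 Method: cells in 96-well plates; compound added at one concentration; 48 h incubation; percent growth measured; values under 10 scored active.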 Values without a mark were called inactive. Calls of active or inactive are those of the source.

In the case of `O=C1c2cccnc2C(=O)c2c1c(C(=O)OCCN1CCOCC1)c1ccccn21`, the growth in experiment [1] is -38.4% (active); in experiment [2], -28.4% (active); in experiment [3], -55.4% (active); in experiment [4] it was -34% (active); in experiment [5], -31.2% (active); in [6] it was 8.96% (active). Moreover, the growth in [7] was -30.2% (active); in experiment [8], -48.7% (active); in [9], 2.64% (active); in experiment [10], -53.5% (active); in experiment [11], -20.3% (active); in experiment [12], -16% (active). In addition, the growth was -64.8% (active) in experiment [13]; 9.01% (active) in experiment [14]; 10.7% in experiment [15]; 13% in experiment [16]; -47% (active) in experiment [17]; -47% (active) in [18]. Further, the growth in experiment [19] is -58.7% (active).

For the molecule `CS(=O)CCCCCN=C=S` (configuration not stated), the growth in experiment [1] is 4.24% (active); in experiment [2] it was -8.26% (active); in experiment [3], 1.21% (active); in [4], -7.49% (active); in experiment [5], 0.781% (active); in experiment [6] it was 19.5%. Moreover, the growth was -25.4% (active) in [7]; -0.774% (active) in experiment [8]; 9.82% (active) in [9]; -51.6% (active) in [10]; 9.76% (active) in experiment [11]; -0.259% (active) in experiment [12]. In addition, the growth in experiment [13] was -11.5% (active); in experiment [14], 9.17% (active); in [15], -34.7% (active); in experiment [16], 8.94% (active); in experiment [17], 51%; in [18] it was -6.89% (active). Moreover, the growth in experiment [19] was 8.73% (active).

For `C=C1CCC2C3(C)COC(c4ccc(SC)cc4)OC3CCC2(C)C1C/C=C1/C(=O)OCC1O` (configuration not stated), the growth in experiment [1] was 44.9%; in [2], 48.7%; in [3] it was 102%; in experiment [4], 107%; in [5], 81.8%; in [6], 81.7%. The growth in experiment [7] was 73.3%; in [8], 83.6%; in [9], 78.4%; in experiment [10], 72.3%; in [11], 88.1%; in experiment [12] it was 20.1%. Besides, the growth was 100% in [13]; 87.9% in [14]; 42.6% in experiment [15]; 88.7% in [16]; 81.9% in experiment [17]; 91.5% in experiment [18]. Moreover, the growth in experiment [19] is 69.3%.

Turning to `Nc1nc2c(c3ncccc13)C(c1ccc(Cl)c(Cl)c1)Cc1ncccc1-2` (configuration not stated), the growth in experiment [1] was 32.7%; in experiment [2], 70.8%; in [3], 40.9%; in [4] it was 28%; in experiment [5], 12.5%; in experiment [6], 59%. Besides, the growth is -6.27% (active) in experiment [7]; 22.7% in [8]; 29.9% in experiment [9]; 1.52% (active) in experiment [10]; 35.5% in experiment [11]; 11% in [12]. For the same molecule, the growth in [13] is 47.1%; in experiment [14] it was 28.9%; in experiment [15], -25.4% (active); in experiment [16] it was 44.8%; in experiment [17] it was 1.19% (active); in [18] it was 35.4%. For the same molecule, in experiment [19], the growth was 20%.

In the case of `CCOc1ccc(Nc2nc(-c3c(C)nc4ncccn34)cs2)cc1`, the growth in experiment [1] is 24.2%; in [2] it was 52.1%; in experiment [3], 52.2%; in experiment [4], 17.9%; in experiment [5] it was 5.6% (active); in [6], 18.2%. Further, the growth in [7] is -6.3% (active); in experiment [8], 22.4%; in experiment [9], 9.74% (active); in experiment [10], -60.8% (active); in experiment [11] it was 0.86% (active); in experiment [12], 4.04% (active). The growth in experiment [13] was 52.8%; in [14], -12.5% (active); in [15] it was -1.2% (active); in experiment [16] it was 28.4%; in experiment [17] it was 17.1%; in experiment [18] it was 78.8%. The growth in experiment [19] was 21.1%.

Take `CC/C(=C(\c1ccc(O)cc1)c1ccc(OCCN(C)CCN(C)C(=O)CCCCC(=O)c2c(C)[nH]c(/C=C3\N=C(c4ccc[nH]4)C=C3OC)c2C)cc1)c1ccccc1`: the growth is 94.1% in [1]; 90.5% in experiment [2]; 88.7% in [3]; 81% in experiment [4]; 76.8% in experiment [5]; 63.4% in experiment [6]. Moreover, the growth was 84.3% in experiment [7]; 88.5% in experiment [8]; 103% in [9]; 91.3% in experiment [10]; 65.8% in [11]; 42.9% in [12]. The growth in [13] was 116%; in experiment [14], 35.1%; in experiment [15], 83%; in experiment [16], 75.9%; in experiment [17], 89.2%; in experiment [18] it was 99.8%. Moreover, the growth in experiment [19] is 39.7%.

For `COc1ccc2nc3cc(Cl)ccc3c(N3CCN(c4nccc(Nc5ccc(Cl)cc5)n4)CC3)c2c1`, the growth in experiment [1] was 86.4%; in experiment [2], 99.8%; in experiment [3], 97.5%; in [4], 88.1%; in [5] it was 67%; in experiment [6], 34.8%. For the same molecule, the growth was 51.8% in experiment [7]; 76.4% in experiment [8]; 42.2% in experiment [9]; 95.7% in experiment [10]; 75.5% in [11]; 10.8% in experiment [12]. Also, the growth in experiment [13] is 120%; in experiment [14], 60.3%; in [15] it was 53.1%; in experiment [16], 53.7%; in [17], 84.1%; in experiment [18], 88.7%. Besides, the growth in [19] was 43.4%.

In the case of `CCOC(=O)c1c2c(n3ccc(NC(=O)CCN(CC)CC)cc13)C(=O)c1ncccc1C2=O`, the growth is 0.0285% (active) in [1]; 75.1% in experiment [2]; 73.4% in [3]; 31.4% in experiment [4]; -20.4% (active) in experiment [5]; 82.1% in experiment [6]. Moreover, the growth in experiment [7] was 6.16% (active); in experiment [8] it was 36.2%; in [9] it was 50.1%; in experiment [10], 54.1%; in [11], 66.5%; in experiment [12], 49.7%. Besides, the growth in [13] was 76.9%; in experiment [14], 42.4%; in [15], 67.2%; in experiment [16] it was 41.9%; in experiment [17], 38%; in experiment [18] it was 57.3%. In addition, in [19], the growth was 49.7%.

(Values after PubChem BioAssay (NCI).)
